Data: the supplement of paper PMC11732987, “Enantioselective OTUD7B fragment discovery through chemoproteomics screening and high-throughput optimisation” (Communications Chemistry, 2025)

What was measured:
Assay in all cases: log2 ratio of Biotin-Ahx-Ub-VS probe labelling (fragment/DMSO); higher = less target engagement (more negative = stronger competition), active = hit call of the paper (q ≤ 0.05, log2 ratio ≤ -1)
Settings in all cases: compound concentration: 200 uM; treatment time: 3 h
USP19 = molecular target: T1, USP19 (UniProt O94966)
T1 sequence (whole entry): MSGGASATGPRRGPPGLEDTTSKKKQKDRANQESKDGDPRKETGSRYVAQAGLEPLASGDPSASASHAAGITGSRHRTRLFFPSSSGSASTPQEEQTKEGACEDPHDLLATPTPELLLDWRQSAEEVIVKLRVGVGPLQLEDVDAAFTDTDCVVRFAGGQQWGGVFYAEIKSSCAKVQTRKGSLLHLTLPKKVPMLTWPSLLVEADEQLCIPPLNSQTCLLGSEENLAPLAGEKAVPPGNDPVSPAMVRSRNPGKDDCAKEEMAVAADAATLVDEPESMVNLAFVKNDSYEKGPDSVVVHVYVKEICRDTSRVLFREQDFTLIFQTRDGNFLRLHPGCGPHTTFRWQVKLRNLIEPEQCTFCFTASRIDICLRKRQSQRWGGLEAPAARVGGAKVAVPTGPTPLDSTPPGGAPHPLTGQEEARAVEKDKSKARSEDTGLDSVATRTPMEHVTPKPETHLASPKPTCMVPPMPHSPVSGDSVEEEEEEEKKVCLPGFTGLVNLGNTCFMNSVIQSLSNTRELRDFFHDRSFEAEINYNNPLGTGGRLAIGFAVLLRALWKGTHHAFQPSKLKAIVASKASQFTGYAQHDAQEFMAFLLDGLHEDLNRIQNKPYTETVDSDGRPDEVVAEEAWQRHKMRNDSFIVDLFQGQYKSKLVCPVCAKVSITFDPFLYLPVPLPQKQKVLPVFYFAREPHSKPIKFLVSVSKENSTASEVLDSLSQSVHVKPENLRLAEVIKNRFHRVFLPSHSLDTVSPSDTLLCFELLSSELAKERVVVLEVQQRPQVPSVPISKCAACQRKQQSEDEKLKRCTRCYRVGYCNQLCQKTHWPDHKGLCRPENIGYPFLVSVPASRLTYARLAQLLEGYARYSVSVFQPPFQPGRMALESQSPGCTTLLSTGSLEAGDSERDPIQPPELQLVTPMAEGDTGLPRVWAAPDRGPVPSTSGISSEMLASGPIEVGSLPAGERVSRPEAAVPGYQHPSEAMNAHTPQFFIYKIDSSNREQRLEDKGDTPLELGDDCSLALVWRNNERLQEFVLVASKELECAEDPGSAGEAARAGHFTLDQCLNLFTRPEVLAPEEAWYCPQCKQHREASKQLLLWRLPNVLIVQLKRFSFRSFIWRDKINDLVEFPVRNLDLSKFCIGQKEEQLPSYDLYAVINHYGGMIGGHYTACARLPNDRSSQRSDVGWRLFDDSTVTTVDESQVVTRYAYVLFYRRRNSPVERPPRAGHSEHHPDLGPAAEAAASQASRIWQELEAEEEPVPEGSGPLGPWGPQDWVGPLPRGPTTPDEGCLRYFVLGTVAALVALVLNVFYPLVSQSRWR
Method in brief: (§1)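 The table lists average log2 ratios of fragment over vehicle, from an unpaired t-test on global-median-normalised Spectronaut label-free quantities. Proteins with ≥2 unique peptides were used. Samples were HEK293T lysate (495 µg) treated in triplicate with fragment at 200 µM or vehicle for 3 h, then with Biotin-Ahx-Ub-VS (0.5 µM final) for 1 h, with labelled DUBs NeutrAvidin-enriched and run by diaPASEF LC-MS/MS.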

USP22 = molecular target: T2, USP22 (UniProt Q9UPT9)
T2 sequence (whole entry): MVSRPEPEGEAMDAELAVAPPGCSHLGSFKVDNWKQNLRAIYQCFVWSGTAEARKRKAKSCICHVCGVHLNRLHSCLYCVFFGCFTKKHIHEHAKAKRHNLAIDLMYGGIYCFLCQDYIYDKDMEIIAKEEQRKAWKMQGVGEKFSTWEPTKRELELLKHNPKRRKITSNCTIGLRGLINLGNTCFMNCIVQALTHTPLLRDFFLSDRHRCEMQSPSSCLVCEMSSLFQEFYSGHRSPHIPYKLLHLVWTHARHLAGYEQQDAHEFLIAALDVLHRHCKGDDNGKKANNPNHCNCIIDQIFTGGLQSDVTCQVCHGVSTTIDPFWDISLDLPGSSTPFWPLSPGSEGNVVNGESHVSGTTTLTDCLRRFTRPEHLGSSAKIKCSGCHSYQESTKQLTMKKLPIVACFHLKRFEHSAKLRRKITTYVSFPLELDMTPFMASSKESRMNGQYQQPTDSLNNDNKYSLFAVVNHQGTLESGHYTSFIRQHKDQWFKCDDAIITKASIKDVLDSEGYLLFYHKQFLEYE
Method in brief: as §1

USP24 = USP24 (UniProt Q9UPU5)
Method in brief: as §1

USP25 = molecular target: T3, USP25 (UniProt Q9UHP3)
T3 sequence (whole entry): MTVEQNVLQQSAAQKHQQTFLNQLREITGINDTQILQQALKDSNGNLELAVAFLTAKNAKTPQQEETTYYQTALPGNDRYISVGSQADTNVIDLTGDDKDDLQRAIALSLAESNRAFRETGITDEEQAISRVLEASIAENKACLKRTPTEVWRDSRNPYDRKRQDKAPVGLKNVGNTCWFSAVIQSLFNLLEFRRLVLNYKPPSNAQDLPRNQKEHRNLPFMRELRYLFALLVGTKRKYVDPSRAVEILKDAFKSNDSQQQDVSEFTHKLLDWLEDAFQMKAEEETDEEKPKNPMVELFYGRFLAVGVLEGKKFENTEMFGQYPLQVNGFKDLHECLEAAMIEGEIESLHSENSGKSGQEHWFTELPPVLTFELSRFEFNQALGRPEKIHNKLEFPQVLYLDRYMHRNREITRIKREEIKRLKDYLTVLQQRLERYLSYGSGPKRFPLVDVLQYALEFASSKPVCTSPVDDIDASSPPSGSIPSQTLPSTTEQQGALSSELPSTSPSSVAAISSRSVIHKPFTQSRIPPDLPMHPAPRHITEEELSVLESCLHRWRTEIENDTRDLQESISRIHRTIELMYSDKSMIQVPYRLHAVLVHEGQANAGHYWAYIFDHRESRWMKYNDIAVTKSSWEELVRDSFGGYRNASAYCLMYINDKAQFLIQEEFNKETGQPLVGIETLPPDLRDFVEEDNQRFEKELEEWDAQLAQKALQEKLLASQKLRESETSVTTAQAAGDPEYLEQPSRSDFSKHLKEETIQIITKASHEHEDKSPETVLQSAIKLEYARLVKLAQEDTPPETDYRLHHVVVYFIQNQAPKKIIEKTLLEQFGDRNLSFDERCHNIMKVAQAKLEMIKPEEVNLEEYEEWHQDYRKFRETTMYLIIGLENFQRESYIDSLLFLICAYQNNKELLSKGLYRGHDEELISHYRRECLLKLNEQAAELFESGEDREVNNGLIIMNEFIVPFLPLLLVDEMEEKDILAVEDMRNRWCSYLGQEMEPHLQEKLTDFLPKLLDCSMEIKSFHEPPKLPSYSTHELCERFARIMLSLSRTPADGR
Method in brief: as §1

USP28 = molecular target: T4, USP28 (UniProt Q96RU2)
T4 sequence (whole entry): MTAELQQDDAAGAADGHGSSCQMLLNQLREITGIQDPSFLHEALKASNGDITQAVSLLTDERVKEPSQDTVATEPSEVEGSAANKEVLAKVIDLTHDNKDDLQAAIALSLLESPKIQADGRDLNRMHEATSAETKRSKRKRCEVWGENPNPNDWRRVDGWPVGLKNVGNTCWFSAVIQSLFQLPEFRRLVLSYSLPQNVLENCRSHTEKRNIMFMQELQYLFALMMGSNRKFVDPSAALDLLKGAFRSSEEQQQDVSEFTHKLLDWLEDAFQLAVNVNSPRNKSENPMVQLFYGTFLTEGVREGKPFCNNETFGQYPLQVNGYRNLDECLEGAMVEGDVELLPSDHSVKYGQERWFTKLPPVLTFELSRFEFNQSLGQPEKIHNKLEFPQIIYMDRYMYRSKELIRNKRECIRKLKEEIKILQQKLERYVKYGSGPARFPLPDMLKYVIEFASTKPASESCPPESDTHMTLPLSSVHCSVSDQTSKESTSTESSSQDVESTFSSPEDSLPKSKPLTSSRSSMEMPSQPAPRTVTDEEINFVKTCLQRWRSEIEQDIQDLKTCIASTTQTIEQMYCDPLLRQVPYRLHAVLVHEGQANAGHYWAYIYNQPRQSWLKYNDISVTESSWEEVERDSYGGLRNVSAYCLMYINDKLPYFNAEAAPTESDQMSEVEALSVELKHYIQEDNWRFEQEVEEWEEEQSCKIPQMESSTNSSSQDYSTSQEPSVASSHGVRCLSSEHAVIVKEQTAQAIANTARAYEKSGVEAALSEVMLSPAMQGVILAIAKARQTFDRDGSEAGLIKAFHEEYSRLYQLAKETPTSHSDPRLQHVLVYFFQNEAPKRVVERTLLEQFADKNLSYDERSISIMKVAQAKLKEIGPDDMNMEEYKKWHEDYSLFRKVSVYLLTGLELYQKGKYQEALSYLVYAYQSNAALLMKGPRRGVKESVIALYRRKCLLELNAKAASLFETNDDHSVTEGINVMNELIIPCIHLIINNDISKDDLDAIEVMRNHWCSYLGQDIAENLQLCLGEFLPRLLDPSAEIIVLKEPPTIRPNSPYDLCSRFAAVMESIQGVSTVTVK
Method in brief: as §1

Measured: log2 ratio of Biotin-Ahx-Ub-VS probe labelling

Chain of USP24 (Q9UPU5 whole entry): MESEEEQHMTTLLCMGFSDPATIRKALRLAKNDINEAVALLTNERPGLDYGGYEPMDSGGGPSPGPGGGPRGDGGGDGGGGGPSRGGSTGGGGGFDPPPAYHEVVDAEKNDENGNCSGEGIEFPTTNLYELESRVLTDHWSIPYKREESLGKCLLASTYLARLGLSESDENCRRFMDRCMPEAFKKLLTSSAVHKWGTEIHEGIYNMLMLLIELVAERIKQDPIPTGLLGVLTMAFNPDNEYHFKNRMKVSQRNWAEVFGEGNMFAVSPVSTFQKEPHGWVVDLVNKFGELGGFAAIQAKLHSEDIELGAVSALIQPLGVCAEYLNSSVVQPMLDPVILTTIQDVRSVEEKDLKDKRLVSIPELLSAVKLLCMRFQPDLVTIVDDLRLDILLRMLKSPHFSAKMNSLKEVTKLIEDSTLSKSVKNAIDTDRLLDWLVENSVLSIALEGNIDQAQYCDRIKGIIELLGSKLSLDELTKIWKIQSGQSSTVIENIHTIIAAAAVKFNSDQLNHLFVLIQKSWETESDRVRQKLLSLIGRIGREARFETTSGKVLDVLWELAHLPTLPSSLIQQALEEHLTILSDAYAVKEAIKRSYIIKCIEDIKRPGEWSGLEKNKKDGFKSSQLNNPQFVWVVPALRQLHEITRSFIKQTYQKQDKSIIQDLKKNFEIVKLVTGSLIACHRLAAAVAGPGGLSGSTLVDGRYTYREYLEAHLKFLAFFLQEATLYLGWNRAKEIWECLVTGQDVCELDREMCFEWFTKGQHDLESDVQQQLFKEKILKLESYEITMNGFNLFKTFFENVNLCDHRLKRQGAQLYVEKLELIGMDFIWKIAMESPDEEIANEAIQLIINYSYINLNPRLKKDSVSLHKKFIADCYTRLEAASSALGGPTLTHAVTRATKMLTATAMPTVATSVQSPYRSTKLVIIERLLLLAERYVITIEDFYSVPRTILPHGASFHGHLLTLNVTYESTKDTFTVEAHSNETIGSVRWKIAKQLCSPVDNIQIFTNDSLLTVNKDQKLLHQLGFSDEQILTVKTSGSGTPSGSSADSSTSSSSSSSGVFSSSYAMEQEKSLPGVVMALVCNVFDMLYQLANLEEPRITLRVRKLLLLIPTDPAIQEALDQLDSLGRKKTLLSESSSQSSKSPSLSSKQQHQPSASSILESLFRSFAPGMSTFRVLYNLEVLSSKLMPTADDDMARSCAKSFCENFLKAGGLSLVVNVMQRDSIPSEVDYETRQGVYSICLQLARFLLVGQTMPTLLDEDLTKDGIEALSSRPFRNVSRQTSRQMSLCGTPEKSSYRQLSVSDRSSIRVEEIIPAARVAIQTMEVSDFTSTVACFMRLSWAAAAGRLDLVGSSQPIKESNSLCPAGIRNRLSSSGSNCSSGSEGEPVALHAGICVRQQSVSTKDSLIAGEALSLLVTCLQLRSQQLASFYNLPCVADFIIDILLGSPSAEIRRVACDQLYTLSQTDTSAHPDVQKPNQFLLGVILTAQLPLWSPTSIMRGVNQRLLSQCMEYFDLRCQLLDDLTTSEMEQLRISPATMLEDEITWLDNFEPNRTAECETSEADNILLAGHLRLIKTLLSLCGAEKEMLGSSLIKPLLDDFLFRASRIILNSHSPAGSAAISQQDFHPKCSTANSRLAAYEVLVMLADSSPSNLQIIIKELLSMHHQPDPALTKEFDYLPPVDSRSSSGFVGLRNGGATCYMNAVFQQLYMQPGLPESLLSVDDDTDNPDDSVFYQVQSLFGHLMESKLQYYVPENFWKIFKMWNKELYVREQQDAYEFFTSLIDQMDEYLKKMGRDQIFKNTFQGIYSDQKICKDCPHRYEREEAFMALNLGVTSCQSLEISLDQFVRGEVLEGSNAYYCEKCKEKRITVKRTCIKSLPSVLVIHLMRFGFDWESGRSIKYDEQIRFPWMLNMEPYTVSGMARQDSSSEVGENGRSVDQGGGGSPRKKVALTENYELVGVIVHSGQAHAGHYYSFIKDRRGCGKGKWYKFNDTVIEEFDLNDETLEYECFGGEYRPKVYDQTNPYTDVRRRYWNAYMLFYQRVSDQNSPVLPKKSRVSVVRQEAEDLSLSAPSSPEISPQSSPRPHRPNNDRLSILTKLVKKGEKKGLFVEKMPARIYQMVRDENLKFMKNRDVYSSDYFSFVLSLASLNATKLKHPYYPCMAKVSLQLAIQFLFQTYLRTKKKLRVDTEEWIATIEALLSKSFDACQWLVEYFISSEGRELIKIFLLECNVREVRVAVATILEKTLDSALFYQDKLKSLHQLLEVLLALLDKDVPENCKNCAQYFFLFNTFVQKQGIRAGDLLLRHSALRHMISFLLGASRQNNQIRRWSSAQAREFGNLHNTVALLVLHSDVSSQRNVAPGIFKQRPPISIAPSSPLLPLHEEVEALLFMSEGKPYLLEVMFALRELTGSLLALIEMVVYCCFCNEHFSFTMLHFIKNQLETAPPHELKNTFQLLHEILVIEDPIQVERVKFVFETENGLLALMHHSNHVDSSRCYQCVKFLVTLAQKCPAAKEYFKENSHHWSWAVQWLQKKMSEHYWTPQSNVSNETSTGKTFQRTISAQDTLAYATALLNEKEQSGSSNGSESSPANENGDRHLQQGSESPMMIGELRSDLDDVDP

O=C(CCl)NCc1ccc(Cl)cc1
inactive: USP19 -0.0819 | USP22 -0.199 | USP24 -0.0304 | USP25 -0.395 | USP28 -0.414
